A selection: hits, their analogues and other compounds. The true share with any hit is near 2.7%.
PfG6PD inh: PfG6PD enzyme inhibitors, primary screen, biochemical, fluorescence intensity, uHTS. glucose-6-phosphate dehydrogenase-6-phosphogluconolactonase (Plasmodium falciparum 3D7). PfGluPho enzyme, NADPH resazurin-diaphorase fluorescence. inhibition, % at 20 µM. actives 0.78% (n = 350,000);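 active = inhibition reaching at least a set limit at 20 µM in the primary screen, cut at about 59% in these data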
Neddyl block: inhibitors of cullin neddylation, primary screen, biochemical, TR-FRET, uHTS, NAE and Ubc12; NEDD8-conjugating enzyme Ubc12 (Homo sapiens) + NEDD8-activating enzyme E1 regulatory …; AID 651699, 2012; calls only at 25 µM; actives 0.58% (n = 360,000); in the data active = inhibition above about 36%
FAS-TE inh: FAS thioesterase domain inhibitors, primary screen, biochemical, fluorescence intensity, uHTS; Fatty acid synthase (Homo sapiens), P49327; recombinant FAS-TE, OMFH fluorogenic substrate, fluorescence endpoint; inhibition, % at 15 µM; actives 0.67% (n = 360,000); AID 602261, 2012;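 active = compounds whose normalised, plate-corrected inhibition of enzyme fluorescence in the single-dose primary screen is 50% or more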
KLK7 zymogen act: proKLK7 zymogen activators, primary screen, biochemical, fluorescence intensity. Kallikrein-7 (Homo sapiens), P49862. activation, % at 7 µM. actives 0.9% (n = 370,000). purified proKLK7, EDANS-DABCYL substrate fluorescence; 100% is mature enzyme control, 0% vehicle;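 active = activation above the mean of all tested compounds plus 3 SD, computed per campaign excluding outliers beyond control limits, cut at about 13% in these data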
Target sequence (P49862 whole entry, looked up): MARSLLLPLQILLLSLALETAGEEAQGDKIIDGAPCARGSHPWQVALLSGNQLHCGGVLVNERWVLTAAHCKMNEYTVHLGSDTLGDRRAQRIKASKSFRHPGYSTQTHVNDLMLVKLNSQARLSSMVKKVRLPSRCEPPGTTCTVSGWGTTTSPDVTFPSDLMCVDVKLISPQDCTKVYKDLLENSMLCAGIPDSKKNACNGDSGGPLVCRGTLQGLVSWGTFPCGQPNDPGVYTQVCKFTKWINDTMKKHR
KLK7 act conf: proKLK7 zymogen activators, confirmation, biochemical, fluorescence intensity, triplicate. shares compounds with KLK7 zymogen act. purified proKLK7, EDANS-DABCYL substrate fluorescence; scaled: vehicle 0, mature enzyme 100. activation, % at 7 µM. actives 68% (n = 3,200);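 active = activation, as change over the incubation, above the mean of all tested compounds plus 3 SD, cut at about 13% in these data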
EDANS interfere: EDANS-DABCYL substrate optical interference, artefact control for kallikrein-7 zymogen activator project, biochemical, fluorescence intensity, high throughput. shares compounds with KLK7 zymogen act. no enzyme, 4 h; solvent 0%, active enzyme control 100%. activation, % at 7 µM. actives 80% (n = 3,200);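 active = activation above the all-compound mean plus 3 SD, ignoring values outside control-based bounds, cut at about 4.8% in these data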;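 also: value is the 4 h activation minus the activation read at time zero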
EDANS interf: counter-screen for kallikrein-7 activators: EDANS-DABCYL interference, dose response; shares compounds with KLK7 zymogen act; EDANS-DABCYL peptide fluorescence interference, no enzyme; EC50, µM; actives 20% (n = 250); AID 720493;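 active = compounds that raise the fluorescence signal in this interference counterscreen, with EC50 at or below 10 µM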;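 also: intact quenched peptide substrate alone read at 355 nm excitation and 520 nm emission; signal is fluorescence gain from T0 to T4 after four hours at room temperature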
Of the large screens only hits and unclear results are named; the others gave an inactive call (follow-up assays come after a bar, where shown).

N#Cc1c(NC(=O)COC(=O)c2nccnc2N)sc2c1CCCC2	KLK7 zymogen act 16.8 | KLK7 act conf 16.0 | EDANS interfere 13.5 | EDANS interf inactive
Nc1c(C(=O)N/N=C/c2ccc(Cl)cc2)cnn1-c1ccccc1	none
N=c1c(C(=O)NCc2ccc(F)cc2)cc2c(=O)n3ccccc3nc2n1Cc1cccnc1	KLK7 zymogen act 26 (not shown: Neddyl block) | KLK7 act conf inactive | EDANS interfere inactive
Cc1cccc(C(=O)OCC(=O)N2CCN(C(=O)c3ccco3)CC2)c1O	none
Cc1cc(=O)oc2c(O)c(O)ccc12	none
O=c1oc2cc(OCc3ccc(C(F)(F)F)cc3)ccc2cc1-c1ccccn1	none (not shown: Neddyl block)
CCCOc1ccc2c(=O)c(N3C(=O)c4ccccc4C3=O)c(C)oc2c1	none
Cc1oc2c(CN3CCCCC3C)c(O)ccc2c(=O)c1-c1ccccc1 (stereo unspecified)	KLK7 zymogen act 34 (not shown: Neddyl block) | KLK7 act conf 47 | EDANS interfere 59
CC(C)c1cc(C(C)C)c(S(=O)(=O)N2CCC(c3cn4ccccc4n3)CC2)c(C(C)C)c1	none (no result: PfG6PD inh, Neddyl block, FAS-TE inh)
CCN(CC)C(=O)c1ccc2sc([C@@H]3O[C@H](CO)[C@H](O)[C@H](O)[C@H]3O)nc2c1	none (no result: PfG6PD inh)
CN(C)Cc1c(O)ccc2c(=O)c(-c3ccccc3)c(C(F)(F)F)oc12	none
C[C@@H]1CCN(C2CC2)S(=O)(=O)c2ccc(N3CCC[C@@H]3C)cc2O1	none (no result: PfG6PD inh, Neddyl block, FAS-TE inh)
O=C(CSCc1ccc(F)cc1)Nc1ccc(N2CCOCC2)cc1N1CCOCC1	none
N=c1c(C(=O)NCCc2ccccc2)cc2c(=O)n3ccccc3nc2n1CCCN1CCOCC1	KLK7 zymogen act 29.2 (not shown: Neddyl block) | KLK7 act conf inactive | EDANS interfere 7.7
CN1CCN(Cc2c(O)ccc3c(-c4ccccc4)cc(=O)oc23)CC1	KLK7 zymogen act 17 (not shown: Neddyl block) | KLK7 act conf inactive | EDANS interfere inactive
O=C1NC[C@H](CCCCN2CCN(CCC3CCCCC3)C(=O)C2=O)N(CCc2ccc(O)cc2)C1=O	none (no result: PfG6PD inh)
Cc1cc(C)[n+](-c2ccc(F)cc2)c2[nH]c(=O)[nH]c(=O)c12	KLK7 zymogen act 38 (not shown: Neddyl block) | KLK7 act conf 63 | EDANS interfere 68
Cc1cc(F)ccc1-c1cc(C(=O)NC(C)C)[nH]n1	none (no result: PfG6PD inh)
COCCCN1C(=O)C(CC(=O)NC2CCCCC2)CC(C(=O)N2CCCCCC2)=C1C (stereo unspecified)	KLK7 zymogen act 83 (no result: PfG6PD inh) | KLK7 act conf inactive | EDANS interfere inactive
CCCc1cc(=O)oc2c(CN3CCCC3)c(O)ccc12	KLK7 zymogen act 60 (not shown: Neddyl block) | KLK7 act conf 72 | EDANS interfere 69
COc1ccc(CCNC(=O)Nc2ccc3c(c2)c(=O)n(C)n3Cc2ccc(Cl)cc2)cc1OC	none (not shown: PfG6PD inh, Neddyl block)
O=C(CCn1nnc(-c2cccs2)n1)NCc1cccs1	none (no result: PfG6PD inh, Neddyl block, FAS-TE inh)
COc1ccc(C2Nc3ccccc3C(=O)N2NS(=O)(=O)c2ccccc2)cc1 (stereo unspecified)	KLK7 zymogen act 17 | KLK7 act conf inactive | EDANS interfere 7.7
Cc1oc2c(C)c(O)ccc2c(=O)c1N1C(=O)c2ccccc2C1=O	KLK7 zymogen act 69 | KLK7 act conf 99 | EDANS interfere 103
Brc1ccc(CSc2nnc(SCc3ccccc3)s2)cc1	none (no result: PfG6PD inh, Neddyl block, FAS-TE inh)
CCNC(=O)Nc1ccc2c(c1)c(=O)n(C)n2Cc1ccc(Cl)cc1	KLK7 zymogen act 28 (not shown: PfG6PD inh, Neddyl block) | KLK7 act conf 16 | EDANS interfere 26
COc1ccc(-c2coc3cc(O)c(OC)cc3c2=O)cc1	KLK7 zymogen act 13 (not shown: Neddyl block) | KLK7 act conf 67 | EDANS interfere 54
COC(=O)[C@]12C[C@H](CC(=O)NCCCCc3ccccc3)C(=O)N(CCc3ccc(OC)c(OC)c3)C1=C[C@H](C(C)(C)C)O[C@@H]2C	none (no result: PfG6PD inh, Neddyl block, FAS-TE inh)
Cc1cc(=O)oc2c(CN3CCN(CCO)CC3)c(O)ccc12	KLK7 zymogen act 120 (not shown: Neddyl block) | KLK7 act conf 65 | EDANS interfere 69
CC(=O)N1CCC(C(=O)N2c3ccccc3N=C(c3ccc(C(F)(F)F)cc3)C2C(=O)NC(C)(C)C)CC1 (stereo unspecified)	KLK7 zymogen act 32 (not shown: PfG6PD inh, Neddyl block, FAS-TE inh) | KLK7 act conf inactive | EDANS interfere inactive
Cc1ccc(-n2c(Cc3cccs3)nnc2SCC(=O)Nc2cccc3ccccc23)cc1	none (no result: PfG6PD inh, Neddyl block, FAS-TE inh)
CCN1/C(=C2\SC(=S)N(Cc3ccccc3)C2=O)Sc2ccccc21	none
Cc1ccc(C2=CC(c3cccs3)n3nnnc3N2)cc1 (stereo unspecified)	none
CCOC(=O)c1cc2c(=O)n3ccccc3nc2n(C(C)C)c1=NC(=O)c1ccco1	KLK7 zymogen act 44 (not shown: Neddyl block) | KLK7 act conf 59 | EDANS interfere 51
Cc1ccc2cc3cc(C(=O)NCCCN4CC(C)CC(C)C4)oc3nc2c1 (stereo unspecified)	KLK7 zymogen act 30 (not shown: Neddyl block) | KLK7 act conf inactive | EDANS interfere inactive
c1ccc(-c2ccc3c(c2)c2c4n3CCN=C4CCC2)cc1	none
N=c1c(C(=O)NCc2ccccc2)cc2c(=O)n3ccccc3nc2n1CCCN1CCOCC1	KLK7 zymogen act 13.4 (not shown: Neddyl block) | KLK7 act conf inactive | EDANS interfere inactive
CCN(CC)CCCNC(=O)c1cc2c(-c3cccc(OC)c3)nn(C)c2s1	none (not shown: Neddyl block)
CCCn1c(=NC(=O)c2ccco2)c(C(=O)OCC)cc2c(=O)n3ccccc3nc21	KLK7 zymogen act 89 (not shown: Neddyl block) | KLK7 act conf 35 | EDANS interfere 35
CCCCCn1c(=NC(=O)c2cccnc2)c(C#N)cc2c(=O)n3cccc(C)c3nc21	none (not shown: Neddyl block)
COc1ccc(/C=C/c2ccncc2)cc1OC	none
COC(=O)[C@H]1C[C@@]2(n3ccc4ccccc43)c3ccccc3N[C@H]2N1	none (no result: PfG6PD inh, Neddyl block, FAS-TE inh)
COc1cc2c(Cc3ccccc3)cncc2cc1O	none (not shown: Neddyl block)
CCOc1ncccc1C(=O)OCC(=O)N1CCN(S(=O)(=O)c2ccc(Cl)cc2)CC1	none
Cc1nc2sc(C(=O)c3ccccc3)c(N)c2c(C)c1C	KLK7 zymogen act 50 | KLK7 act conf inactive | EDANS interfere inactive
CC1Nc2ccccc2C(=O)N1NS(C)(=O)=O (stereo unspecified)	KLK7 zymogen act 61 (not shown: Neddyl block) | KLK7 act conf 26 | EDANS interfere 22
Cc1cn([C@H]2C[C@H](O)[C@@H](/C=C/C(=O)NCc3ccco3)O2)c(=O)[nH]c1=O	none (no result: PfG6PD inh)
CC(=O)Nc1c(-c2ccc(F)cc2)nc2ncccn12	none (no result: PfG6PD inh, Neddyl block, FAS-TE inh)
